# According to PubChem BioAssay AID687001 (Broad Institute, 2013):
# Results with a measured potency or affinity are listed apart. Calls of active or inactive are those of the source.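 How the source made its calls: active means signal-lowering compounds whose fitted half-maximal concentration is at or below twice the top tested dose in every run; inconclusive means runs disagree, flat 30 to 70% inhibition, or poor curve fit; inactive means the rest.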
# Molecular target: Protein S100-A4 (Homo sapiens) (UniProt P26447)
# Assay: S100A4-myosin IIA binding inhibitor potency, dose response, biochemical, fluorescence polarization, cherry-picked hits (AID 687001)
# Conditions: FP, S100A4/TAMRA-myosin IIA peptide binding; series mostly up to 11 µM
# Sequence of Protein S100-A4 (Homo sapiens) (P26447 whole entry, looked up): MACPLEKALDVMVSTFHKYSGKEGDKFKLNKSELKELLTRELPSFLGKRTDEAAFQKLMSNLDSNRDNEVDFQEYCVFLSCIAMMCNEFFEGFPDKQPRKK
row,SMILES,outcome
1,COc1ccc(S(=O)(=O)N(C)C[C@@H]2OCCCC[C@@H](C)Oc3ccc(NC(=O)Nc4ccc(C(F)(F)F)cc4)cc3C(=O)N([C@H](C)CO)C[C@@H]2C)cc1,inactive
2,O=C(C[C@@H]1CC[C@@H](NC(=O)NC2CCCC2)[C@H](CO)O1)NCc1ccc(F)cc1,inactive
3,Cc1ccc(C2CC(=O)NC(SCCC(C)C)=C2C#N)cc1 (centres undefined),inactive
4,CCC(=O)N1C[C@H](O)COC[C@H]2O[C@H](CC(=O)NCc3cc(F)cc(F)c3)CC[C@@H]21,inactive
5,C#CCOCCOCCOCCNc1nc(N2CCN(C(=O)[C@H]([C@@H](C)CC)n3cc(CCCCN)nn3)CC2)nc(N2CCN(C(=O)[C@H](C)n3cc(CCC(=O)O)nn3)CC2)n1,inactive
6,CN1C(=O)c2cc(NC(=O)Cc3cccs3)ccc2OC[C@H]2O[C@H](CC(=O)N[C@H]3CCN(Cc4ccccc4)C3)CC[C@@H]21,inactive
7,CCCNC(=O)Nc1ccc2c(c1)C(=O)N(C)C[C@@H](OC)[C@@H](C)CN[C@@H](C)CO2,inactive
8,CN(CCC#N)C(=O)COC(=O)[C@H](Cc1ccccc1)N1C(=O)c2ccccc2C1=O,inactive
9,C[C@H]1CCCCO[C@H](CN(C)S(=O)(=O)c2ccc(F)cc2)[C@@H](C)CN([C@@H](C)CO)C(=O)c2cc(NS(=O)(=O)c3ccccc3)ccc2O1,inactive
10,O=C(CNC(=O)c1ccco1)NNC(=O)c1ccc(Br)cc1,inactive
11,Cc1ccc(N2CCN(C(=O)c3[nH]c(C(F)(F)F)nc3-c3ccccc3)CC2)cc1,inactive
12,COCCCN1CC(=O)N2C(c3ccccc3)c3[nH]c4ccccc4c3C[C@H]2C1=O (some centres undefined),inactive
13,CCCNC(=O)N[C@H]1C=C[C@@H](CC(=O)N2CCN(C)CC2)O[C@@H]1CO,inactive
14,C[C@H](CO)N1C[C@H](C)[C@@H](CN(C)S(=O)(=O)c2cccs2)OCCCC[C@H](C)Oc2ccc(NS(C)(=O)=O)cc2C1=O,inactive
15,COc1cccc(CN2CC(C(=O)NCC3CCOCC3)CCC2=O)c1 (centres undefined),inactive
16,CC(C)c1ccc(/C=N/n2c(COc3ccccc3)n[nH]c2=S)cc1,inactive
17,Cc1cc(C(=O)N/N=C/c2ccccn2)c2ccccc2n1,inactive
18,COc1ccc(CN(C)C[C@@H]2Oc3ccc(NS(=O)(=O)c4ccccc4)cc3CC(=O)N([C@H](C)CO)C[C@H]2C)cc1,inactive
19,O=C1NC[C@H](c2ccccc2)OC(=O)[C@H](Cc2ccc(F)cc2)C/C=C\C[C@H]1CC(=O)N(CCO)Cc1ccccc1,inactive
20,Cc1ccc2c(c1)C(c1ccccc1)N(C(=O)c1ccccc1[N+](=O)[O-])CC(=O)N2 (centres undefined),inactive
21,CC(C)C#Cc1ccc([C@H]2[C@@H](CO)N(C(=O)c3cccc(F)c3)[C@H]2C#N)cc1,inactive
22,Cc1ccnc(NC(=O)C(C)N2C(=O)c3ccccc3S2(=O)=O)c1 (centres undefined),inactive
23,CC1Sc2ccc(S(=O)(=O)N3CCC(C(=O)NCCc4ccccc4)CC3)cc2NC1=O (centres undefined),inactive
24,COc1ccccc1[C@H]1C(c2ccc(F)cc2)=NN(c2ccccc2)[C@@H]1CO,inactive
